Active and inactive are the calls of the source. Rule for the calls: active = hit-call score of the fitted dose curve at least 0.9, where 1 is the maximum; inactive = score below 0.9.
Columns and labels:
[1] = read-out: Tissue plasminogen activator (tPA), PLAT (gene 5327); test: BSK_BE3C_tPA: BioMAP Diversity Plus: BE3C Assay for Tissue plasminogen activator (tPA) Biomarker Activity (AID 2283041); conditions: primary human bronchial epithelial cells; actives raise or lower the signal
Summary of the method: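 Human primary bronchial epithelial cells were dosed with chemical and tPA biomarker levels measured by ELISA 24 hours later. Activity was fitted bidirectionally against DMSO as negative control and baseline.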

[2] = read-out: Interleukin-8 (IL8), CXCL8 (gene 3576); test: BSK_CASM3C_IL8: BioMAP Diversity Plus: CASM3C Assay for Interleukin-8 (IL8) Biomarker Activity (AID 2283042); conditions: primary human coronary artery smooth muscle cells; actives raise or lower the signal;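 note: IL-8 protein level quantified by ELISA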
[3] = read-out: Human Leukocyte Antigen - DR isotype (HLADR), HLA-DRA (gene 3122); test: BSK_CASM3C_HLADR: BioMAP Diversity Plus: CASM3C Assay for Human Leukocyte Antigen - DR isotype (HLADR) Biomarker Activity (AID 2283043); conditions: primary human coronary artery smooth muscle cells; actives raise or lower the signal;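 note: cell-surface HLA-DR protein level quantified by ELISA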
[4] = read-out: Macrophage colony-stimulating factor (MCSF), CSF1 (gene 1435); test: BSK_CASM3C_MCSF: BioMAP Diversity Plus: CASM3C Assay for Macrophage colony-stimulating factor (MCSF) Biomarker Activity (AID 2283044); conditions: primary human coronary artery smooth muscle cells; actives raise or lower the signal;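 note: M-CSF protein amount quantified by ELISA after 24 h exposure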
[5] = read-out: Low-density lipoprotein receptor (LDLR), LDLR (gene 3949); test: BSK_CASM3C_LDLR: BioMAP Diversity Plus: CASM3C Assay for Low-density lipoprotein receptor (LDLR) Biomarker Activity (AID 2283045); conditions: primary human coronary artery smooth muscle cells; actives raise or lower the signal;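 note: LDLR protein level on the cell surface quantified by ELISA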
[6] = read-out: Monocyte Chemoattractant Protein-1 (MCP1), CCL2 (gene 6347); test: BSK_CASM3C_MCP1: BioMAP Diversity Plus: CASM3C Assay for Monocyte Chemoattractant Protein-1 (MCP1) Biomarker Activity (AID 2283046); conditions: primary human coronary artery smooth muscle cells; actives raise or lower the signal;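 note: MCP-1 level quantified by ELISA 24 h after dosing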
[7] = BSK_CASM3C_Proliferation: Cell Proliferation Assessment in the BioMAP Diversity Plus: CASM3C Assay (AID 2283047); conditions: primary human coronary artery smooth muscle cells;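 note: sulforhodamine B total protein stain as relative cell number at 560 nm; sub-confluent cells exposed 48 h before staining; fitted both ways against DMSO so gain or loss of cell number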
[8] = read-out: Monokine induced gamma interferon (MIG), CXCL9 (gene 4283); test: BSK_CASM3C_MIG: BioMAP Diversity Plus: CASM3C Assay for Monokine induced gamma interferon (MIG) Biomarker Activity (AID 2283048); conditions: primary human coronary artery smooth muscle cells; actives raise or lower the signal;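 note: MIG protein level measured by ELISA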
[9] = read-out: serum amyloid A (SAA), SAA1 (gene 6288); test: BSK_CASM3C_SAA: BioMAP Diversity Plus: CASM3C Assay for serum amyloid A (SAA) Biomarker Activity (AID 2283049); conditions: primary human coronary artery smooth muscle cells; actives raise or lower the signal;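 note: SAA protein level quantified by ELISA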
[10] = BSK_CASM3C_SRB: Viability Assessment in the BioMAP Diversity Plus: CASM3C Assay (AID 2283050); conditions: primary human coronary artery smooth muscle cells;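 note: total protein by SRB staining as cytotoxicity measure in parallel cultures; cells exposed to compound for 24 h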

Measured: AC50

N#CN
inactive: [1] | [2] | [3] | [4] | [5] | [6] | [7] | [8] | [9] | [10]

Clc1ccccc1-c1nnc(-c2ccccc2Cl)nn1
inactive: [1] | [2] | [3] | [4] | [5] | [6] | [8] | [9] | [10]

OCCOc1ccccc1
active: [9] 20 µM
inactive: [1] | [2] | [3] | [4] | [5] | [6] | [7] | [8] | [10]

CC1(c2ccc(Oc3ccccc3)cc2)OC(=O)N(Nc2ccccc2)C1=O (stereo not drawn)
active: [7] 13.7 µM
inactive: [1] | [2] | [3] | [4] | [5] | [6] | [8] | [9] | [10]

Cc1cc(C)nc(NC(=O)NS(=O)(=O)c2ccccc2C(=O)OC2COC2)n1
inactive: [1] | [2] | [3] | [4] | [5] | [6] | [7] | [8] | [9] | [10]

CCOCN(C(=O)CCl)c1c(C)cccc1CC
inactive: [1] | [3] | [4] | [5] | [6] | [8] | [9] | [10]
active: [2] 15.8 µM | [7] 30 µM

N#Cc1c(Cl)c(Cl)c(Cl)c(C#N)c1Cl
active: [1] 3.97 µM | [2] 3.36 µM | [3] 6.09 µM | [4] 3.31 µM | [6] 3.56 µM | [7] 0.148 µM | [8] 2.14 µM | [9] 4.82 µM | [10] 2 µM
inactive: [5]

CCc1ccc(C(=O)NN(C(=O)c2cc(C)cc(C)c2)C(C)(C)C)cc1
inactive: [1] | [2] | [3] | [4] | [5] | [6] | [8] | [9] | [10]
active: [7] 22.9 µM

C#CCN1C(=O)COc2cc(F)c(N3C(=O)C4=C(CCCC4)C3=O)cc21
inactive: [1] | [2] | [3] | [4] | [5] | [6] | [7] | [8] | [9] | [10]

CC(C)N(C(=O)COc1nnc(C(F)(F)F)s1)c1ccc(F)cc1
inactive: [1] | [2] | [3] | [4] | [5] | [6] | [7] | [8] | [9] | [10]

CCOC1Oc2ccc(OS(C)(=O)=O)cc2C1(C)C (stereo not drawn)
inactive: [1] | [2] | [3] | [4] | [5] | [6] | [7] | [8] | [9] | [10]

COC(=O)c1ccccc1CS(=O)(=O)NC(=O)Nc1nc(OC)cc(OC)n1
inactive: [1] | [2] | [3] | [4] | [5] | [6] | [7] | [8] | [9] | [10]

CCN(CC)C(=O)SCc1ccc(Cl)cc1
active: [7] 16.4 µM
inactive: [1] | [2] | [3] | [4] | [5] | [6] | [8] | [9] | [10]

CC[C@H](C)[C@H]1O[C@]2(C=C[C@@H]1C)C[C@@H]1C[C@@H](C/C=C(\C)[C@@H](O[C@H]3C[C@H](OC)[C@@H](O[C@H]4C[C@H](OC)[C@@H](O)[C@H](C)O4)[C@H](C)O3)[C@@H](C)/C=C/C=C3\CO[C@@H]4[C@H](O)C(C)=C[C@@H](C(=O)O1)[C@]34O)O2 (tested in a mixture with another compound)
active: [1] 5.27 µM | [2] 17.4 µM | [3] 9.73 µM | [4] 20 µM | [6] 11.7 µM | [7] 6.85 µM | [8] 29.7 µM | [10] 15 µM
inactive: [5] | [9]

O=C(O)COc1ccc(Cl)cc1Cl
inactive: [1] | [2] | [3] | [4] | [5] | [6] | [7] | [8] | [9] | [10]

CC(C)OC(=O)Nc1cccc(Cl)c1
inactive: [1] | [2] | [3] | [4] | [5] | [6] | [7] | [8] | [9] | [10]

COC(=O)c1ccccc1S(=O)(=O)NC(=O)Nc1nc(C)nc(OC)n1
inactive: [1] | [2] | [3] | [4] | [5] | [6] | [7] | [8] | [9] | [10]

Cc1[nH]c(=O)n(C(C)(C)C)c(=O)c1Cl
inactive: [1] | [2] | [3] | [4] | [5] | [6] | [7] | [8] | [9] | [10]

CN1CSC(=S)N(C)C1
inactive: [1] | [2] | [3] | [5] | [6] | [8] | [9] | [10]
active: [7] 14.5 µM

COC(=O)c1ccccc1S(=O)(=O)NC(=O)N(C)c1nc(C)nc(OC)n1
inactive: [1] | [2] | [3] | [4] | [5] | [6] | [7] | [8] | [9] | [10]

CCC(C)(C)C(=O)OC1=C(c2ccc(Cl)cc2Cl)C(=O)OC12CCCCC2
active: [1] 20 µM | [4] 13.7 µM | [7] 25.7 µM | [10] 28.7 µM
inactive: [2] | [3] | [5] | [6] | [8] | [9]

CNC(=O)CSP(=S)(OC)OC
inactive: [1] | [2] | [3] | [4] | [5] | [6] | [7] | [8] | [9] | [10]

CC1(C)C(C=C(Cl)Cl)C1C(=O)OC(C#N)c1ccc(F)c(Oc2ccccc2)c1 (stereo not drawn)
inactive: [1] | [2] | [3] | [4] | [5] | [6] | [7] | [8] | [9] | [10]

CCOc1nc(NC)nc(NC(=O)NS(=O)(=O)c2ccccc2C(=O)OC)n1
inactive: [1] | [2] | [3] | [4] | [5] | [6] | [7] | [8] | [9] | [10]

O=[N+]([O-])c1c(Cl)c(Cl)c(Cl)c(Cl)c1Cl
inactive: [1] | [2] | [3] | [4] | [5] | [6] | [7] | [8] | [9] | [10]

O=C(NC(=O)c1c(F)cccc1F)Nc1ccc(OC(F)(F)C(F)OC(F)(F)F)c(Cl)c1 (stereo not drawn)
inactive: [1] | [2] | [3] | [4] | [5] | [6] | [7] | [8] | [9] | [10]

CCS(=O)(=O)c1cccnc1S(=O)(=O)NC(=O)Nc1nc(OC)cc(OC)n1
active: [9] 16.4 µM
inactive: [1] | [2] | [3] | [4] | [5] | [6] | [7] | [8] | [10]
